High-throughput results as filed in PubChem.
This is a sample that favours compounds with a hit; in the whole collection about 21% have one here.
TDP1 cell CPT = qHTS for Inhibitors of human tyrosyl-DNA phosphodiesterase 1 (TDP1): qHTS in cells in presence of CPT; chicken DT40 Tdp1-/-;hTDP1 cells + 20 nM CPT, ATP luminescence, 48 h; Potency, µM (highest dose often 46.2 µM), actives largely listed as inhibitors; hit rate 12% among 420,000; note: nearly all actives have a fitted effect of over 55% in size
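Cell growth measured by CellTiter-Glo luminescence after a minimum 48 h, 37 C compound exposure with 20 nM CPT in Tdp1-knockout DT40 cells stably expressing hTDP1, seeded 400/well; qHTS titration format.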
TDP1 cell noCPT = qHTS for Inhibitors of human tyrosyl-DNA phosphodiesterase 1 (TDP1): qHTS in cells in absence of CPT | DT40 Tdp1-/- hTDP1 cells, no CPT, ATP luminescence, 48 h | Potency, µM (highest dose often 46.2 µM), usual class: inhibitors | hit rate 15% among 420,000 | AID 686978, 2013; note: nearly all actives have a fitted effect of over 55% in size
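Luminescent ATP content (CellTiter-Glo) served as the growth readout. Knockout chicken DT40 cells expressing human TDP1 were exposed to compounds without camptothecin for a minimum 48 hr at 37 °C.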
RORgamma inh = qHTS for inhibitors of ROR gamma transcriptional activity; AID 2551, 2010; hit rate 5.4% among 310,000; Nuclear receptor ROR-gamma (Mus musculus), P51450; Potency, µM (titrated, usually from 53.6 µM), usual class: inhibitors; Drosophila S2 Gal4-RORgamma UAS-luciferase reporter, 20 h; note: nearly all actives have a fitted effect of over 60% in size
Target sequence (P51450 whole entry, looked up, the tested form may be a part): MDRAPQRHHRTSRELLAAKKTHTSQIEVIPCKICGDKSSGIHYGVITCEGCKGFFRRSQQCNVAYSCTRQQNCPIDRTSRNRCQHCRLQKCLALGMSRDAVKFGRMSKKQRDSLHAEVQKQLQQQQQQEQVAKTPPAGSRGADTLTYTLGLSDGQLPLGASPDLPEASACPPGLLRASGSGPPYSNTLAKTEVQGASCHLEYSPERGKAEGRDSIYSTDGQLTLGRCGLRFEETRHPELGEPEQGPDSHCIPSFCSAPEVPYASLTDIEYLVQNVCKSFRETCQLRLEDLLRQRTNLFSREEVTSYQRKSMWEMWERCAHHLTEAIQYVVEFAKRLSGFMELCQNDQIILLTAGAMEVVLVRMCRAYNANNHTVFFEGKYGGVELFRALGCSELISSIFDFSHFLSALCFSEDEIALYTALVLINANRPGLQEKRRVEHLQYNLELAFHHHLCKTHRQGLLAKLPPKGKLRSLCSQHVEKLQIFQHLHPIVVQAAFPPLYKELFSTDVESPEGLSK
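Schneider cells (Drosophila), stable Gal4 DBD–ROR gamma + UAS-luc; 1 hr cmpd preincubation; Cu2+ induction 700 uM final; 20 hr ambient; luminescence.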
VP16 counter = VP16 counterscreen qHTS for inhibitors of ROR gamma transcriptional activity. Drosophila S2 Gal4-VP16 UAS-luciferase, luminescence, 20 h. hit rate 3.5% among 310,000. Potency, µM (titrated, usually from 53.6 µM), actives largely listed as inhibitors;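 note: Gal4-VP16 expression switched on by copper sulfate through the metallothionein promoter; nearly all actives have a fitted effect of over 50% in size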
ELG1 repair inh = qHTS screen for small molecules that inhibit ELG1-dependent DNA repair in human embryonic kidney (HEK293T) cells expressing luciferase-tagged ELG1 | hit rate 2.3% among 330,000 | HEK293T ELG1-luciferase reporter, luminescence, 16 h; DNA damage induced by 5-fluorouridine | Potency, µM (highest dose often 46.1 µM), hits mostly inhibitors; note: nearly all actives have a fitted effect of over 55% in size
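In this reporter screen, reduction of luminescence relative to DMSO vehicle indicated activity. Compounds and 5-fluorouridine were added together to 2,000 cells per well, incubated for 16 hr at 37 °C, then developed with ONE-Glo.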
IL-1B inflam inh = qHTS for Inhibitors of Inflammasome Signaling: IL-1-beta AlphaLISA Primary Screen. hit rate 4.7% among 360,000. THP-1 LPS/ATP IL-1B secretion, AlphaLISA, 16 h; active compounds read low. activity change, % at 57.5 µM; in the data active = activity change below about -50%; inconclusive = mostly about -30% to -49%
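Secreted IL-1B measured by AlphaLISA bead assay after 16 h compound exposure of THP-1 cells; compounds (final up to 57.5 uM) added 1 h before LPS (250 ng/mL) and ATP (1.25 mM) stimulation; lower signal means less secretion.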
A number is an active result. Unless noted, calls come from the whole dose curve; as a rule, active = well fitted curve in the direction sought with a large enough effect; inconclusive = small, poorly fitted or top-dose-only effect, or another doubt; inactive = no such curve, though single readings can be large; an effect the other way counts as inactive or inconclusive.

`COCCNC(=S)N/N=C/c1ccc(-c2ccc([N+](=O)[O-])cc2)o1` gave TDP1 cell CPT inconclusive, TDP1 cell noCPT inactive, RORgamma inh 4.5µM, VP16 counter 10µM, ELG1 repair inh inactive and IL-1B inflam inh inactive.
CC(=O)CC1N(S(=O)(=O)c2ccc(C)cc2)c2ccccc2N1S(=O)(=O)c1ccc(C)cc1 was read as TDP1 cell CPT inactive, TDP1 cell noCPT inactive and IL-1B inflam inh inactive.
Screening CC(NC(=O)C(NS(=O)(=O)c1cccc2nsnc12)C(C)C)c1ccccc1 (configuration not stated) returned TDP1 cell CPT inactive, TDP1 cell noCPT inactive, RORgamma inh inactive, VP16 counter inactive, ELG1 repair inh inactive and IL-1B inflam inh inactive.
COCCNC(=S)N(C)[C@H]1C[C@H]2c3cc(N4CCN(C)CC4)ccc3CCN2C(=O)[C@H]1[C@H](C)O was read as TDP1 cell CPT inactive, TDP1 cell noCPT inactive and IL-1B inflam inh inactive.
`O=C(NCc1ccccc1)C1C(c2ccccc2)=Nc2ccccc2N1C(=O)c1cccnc1` (configuration not stated) gave TDP1 cell CPT inactive, TDP1 cell noCPT inactive and IL-1B inflam inh inactive.
For COc1cc(C(=O)OCCCOC(=O)c2cc(OC)c(OC)c(OC)c2)cc(OC)c1OC the results were TDP1 cell CPT inconclusive, TDP1 cell noCPT inconclusive, RORgamma inh inactive, VP16 counter inactive, ELG1 repair inh inactive and IL-1B inflam inh inactive.
`Cc1cccc(C(=O)Nc2nnc(-c3ccc(C(C)(C)C)cc3)s2)c1` gave TDP1 cell CPT inconclusive, TDP1 cell noCPT inconclusive, RORgamma inh 14µM, VP16 counter inactive, ELG1 repair inh inactive and IL-1B inflam inh inactive.
CCOc1ccccc1C=NNC(=O)CCCCC(=O)NN=Cc1ccccc1OCC was read as TDP1 cell CPT inactive, TDP1 cell noCPT inactive and IL-1B inflam inh inactive.
COc1ccc(C)cc1NC(=S)NC(C)c1ccc(OC)c(OC)c1 (configuration not stated) was read as TDP1 cell CPT inconclusive, TDP1 cell noCPT inconclusive, RORgamma inh 2.82µM, VP16 counter 10µM, ELG1 repair inh inconclusive and IL-1B inflam inh inactive.
Screening CN(CC(=O)Nc1ccc(Cl)c(C(F)(F)F)c1)C(=O)c1cn2ccccc2n1 returned TDP1 cell CPT 13µM, TDP1 cell noCPT 10.3µM, ELG1 repair inh inactive and IL-1B inflam inh inactive.
CC(C)OC(=O)[C@@H]1CC[C@H](C)[C@@H](CCCC=O)O1 was read as RORgamma inh inactive and VP16 counter inactive.
`Cc1ccc(Cn2ccsc2=NC(=O)COC(=O)c2ccc(NC(=O)CC#N)cc2)cc1` gave TDP1 cell CPT inconclusive, TDP1 cell noCPT 16µM, ELG1 repair inh inconclusive and IL-1B inflam inh inactive.
`CC(NC(=O)C1CCOCC1)c1nnc2n1CCN(Cc1ccc(F)cc1)CC2` (configuration not stated) gave TDP1 cell CPT inactive and TDP1 cell noCPT inactive.
Nc1c(C(=O)Nc2ccc3c(c2)OCCO3)nnn1Cc1ccc(Br)cc1 was read as TDP1 cell CPT inactive, TDP1 cell noCPT inactive, ELG1 repair inh inconclusive and IL-1B inflam inh inactive.
Screening COc1ccc(-c2nc3c(Cl)cc(C(F)(F)F)cn3c2Cc2ccc(C)cc2)cc1OC returned TDP1 cell CPT inconclusive, TDP1 cell noCPT inconclusive and IL-1B inflam inh inactive.
CS(=O)(=O)c1ccc(Cl)c(NC(=O)c2cc(=O)[nH]c3ccc(S(=O)(=O)N4CCOCC4)cc23)c1 was read as TDP1 cell CPT inactive, TDP1 cell noCPT inactive, ELG1 repair inh inactive and IL-1B inflam inh inactive.
`Cc1nc2ccccc2n1C1CCN(CC(=O)Nc2ccccc2Br)CC1` gave TDP1 cell CPT inconclusive, TDP1 cell noCPT 13µM, RORgamma inh inactive, VP16 counter inconclusive, ELG1 repair inh inconclusive and IL-1B inflam inh -51.2.
